Screening data (PubChem)
Tau fibril ThT = tau fibrillization inhibition (ThT binding); P10636; recombinant tau K18 P301L, heparin-induced fibrillization, ThT fluorescence; Potency, µM (doses to about 57.4 µM), without a hit: at the top dose activity, negative = inhibition, most hits filed as inhibitors; 270,000 tested, 2.1% active; AID 1460; also: nearly all actives have a fitted effect of over 55% in size
Target sequence (P10636 561-689 P618L limits assumed): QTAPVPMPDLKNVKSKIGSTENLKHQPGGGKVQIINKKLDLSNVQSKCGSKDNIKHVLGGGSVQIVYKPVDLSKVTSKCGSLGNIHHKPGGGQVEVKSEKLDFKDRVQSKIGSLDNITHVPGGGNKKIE
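Fibril formation assay: tau K18 P301L at 15 uM with trace Alexa 594 label, heparin inducer 20 uM, pH 7 sodium acetate buffer, 37 C for 6 hr; endpoint ThT signal.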
NPSR antag = neuropeptide S receptor (human) antagonism, cAMP. Q6W5P4. CHO-NPSR cells, cAMP TR-FRET, antagonist mode. Potency, µM (titrated, usually from 38.3 µM), inactives show at the top dose activity change, negative = inhibition, hits mostly inhibitors. 220,000 tested, 1% active. AID 1461; also: nearly all actives have a fitted effect of over 50% in size
Tau FP inhib = blocks human tau fibril formation measured by polarization; K18 P301L tau heparin fibrillization, Alexa594 FP, 6 h; Potency, µM (series often up to 57.7 µM), for the others: at the highest dose activity, negative = inhibition, actives largely listed as inhibitors; 280,000 tested, 0.39% active; AID 1468; P10636; also: nearly all actives have a fitted effect of over 55% in size
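Human K18 P301L fragment (15 uM unlabeled plus 0.24 uM Alexa 594-labeled) in 100 mM sodium acetate pH 7 with compound, aggregation induced by 20 uM heparin for 6 hr at 37 C. ThT (30 uM) added for 1 hr, then Alexa 594 FP read.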
ALDH1A1 block = ALDH1A1 (human) enzyme inhibition; Purified ALDH1A1, NADH fluorescence, propionaldehyde substrate; Potency, µM (highest dose often 75.3 µM), for the others: at the top dose activity, negative = inhibition, usual class: inhibitors; AID 1030; 220,000 tested, 7.3% active; active = well fitted inhibition curve with a large enough effect, not every such curve was filed as active; inconclusive = small, poorly fitted or top-dose-only effect, or another doubt; inactive = no such curve, though single readings can be large or run the other way;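 also: plate controls were no enzyme wells and a reference inhibitor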
Target sequence (P00352 whole entry, looked up): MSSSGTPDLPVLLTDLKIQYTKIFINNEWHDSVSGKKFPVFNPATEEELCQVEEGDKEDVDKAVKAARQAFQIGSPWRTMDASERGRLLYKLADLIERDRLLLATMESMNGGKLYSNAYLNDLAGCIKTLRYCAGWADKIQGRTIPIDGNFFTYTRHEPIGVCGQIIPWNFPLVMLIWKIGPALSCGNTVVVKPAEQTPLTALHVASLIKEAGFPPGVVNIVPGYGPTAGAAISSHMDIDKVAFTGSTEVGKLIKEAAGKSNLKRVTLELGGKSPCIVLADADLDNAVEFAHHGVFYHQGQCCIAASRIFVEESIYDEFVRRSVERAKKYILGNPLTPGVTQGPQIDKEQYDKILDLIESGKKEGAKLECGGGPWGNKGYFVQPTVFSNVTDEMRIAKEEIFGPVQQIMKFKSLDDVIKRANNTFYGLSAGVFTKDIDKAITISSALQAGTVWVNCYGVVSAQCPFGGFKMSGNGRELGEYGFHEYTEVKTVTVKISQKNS
Tau fluor counter = counter-screen for tau fibril formation inhibitors; Potency, µM (titrated, usually from 57.7 µM), without a hit: at the highest dose activity change, negative = decrease; 280,000 tested, 0.93% active; tau K18 P301L (four-repeat tau fragment) Alexa594 fluorescence, heparin fibrillization; also: nearly all actives have a fitted effect of over 55% in size
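Human K18 P301L tau (15 uM unlabeled plus 0.24 uM Alexa 594-labeled, final) in 100 mM sodium acetate pH 7 was mixed with compound and 20 uM heparin and incubated 6 hr at 37 C.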
HPGD block = inhibitors of human 15-hydroxyprostaglandin dehydrogenase (HPGD). purified HPGD, NADH fluorescence kinetic, PGE2 substrate. Potency, µM, without a hit: top-dose activity change, negative = inhibition, usual class: inhibitors. 150,000 tested, 4.3% active; active = well fitted inhibition curve with a large enough effect, not every such curve was filed as active; inconclusive = small, poorly fitted or top-dose-only effect, or another doubt; inactive = no such curve, though single readings can be large or run the other way
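NADH formation kinetics: reaction with 30 uM PGE2 and 1 mM NAD+ (final), 20 nM enzyme, Tris-HCl pH 8 with Tween 20, after 15 min compound preincubation at room temperature. Fluorescence change, last versus first of five reads.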
* hit, by the source's call; ? = inconclusive; nt = no result given; [ ] = remark or other dose. Sampled rows, rich in hits. Any-hit rate of the full collection: about 9.5%. Unless noted, calls follow the shape of the dose curve; as a rule, active = well fitted curve in the direction sought with a large enough effect; inconclusive = small, poorly fitted or top-dose-only effect, or another doubt; inactive = no such curve, though single readings can be large; an effect the other way counts as inactive or inconclusive. Unless noted, % is scaled to controls: 0 for no effect and ±100 for the full control effect; potency is read from the fitted curve at half-maximal effect.

SMILES	Tau fibril ThT	NPSR antag	Tau FP inhib	ALDH1A1 block	Tau fluor counter	HPGD block
COC(=O)c1ccc(NC(=S)NC2c3ccccc3CC2O)cc1 (centres undefined)	-15.3%	26.2%	-11.5%	?	-25.7%	nt
O=C(Nc1ccccc1)N1CCCC2(CCN(C(=O)c3ccco3)CC2)C1	nt	nt	nt	20µM*	nt	0.6%
COc1ccc(CNC(=O)C2CCC(CNc3c(N4CCCCC4)c(=O)c3=O)CC2)cc1 (centres undefined)	nt	-2.9%	-1.6%	nt	-8.2%	nt
Oc1ccc2ccccc2c1CN1CCN(c2ccccc2F)CC1	?	-32.1%	7.1%	?	?	-26.4%
c1ccc(CNc2nc(-c3cccs3)nc3ccccc23)nc1	1.9%	-19.6%	?	?	-29.1%	nt
Cc1cccc(Nc2nc(-c3ccncc3)cs2)c1	?	-23.4%	?	4.1%	?	nt
O=c1c2oc3ccccc3c2n(Cc2ccc(Cl)cc2)c(=O)n1Cc1ccccc1	4.7%	nt	?	nt	-9.3%	nt
Cc1cccc(-c2nnc(SCC3CNC(=O)O3)n2-c2ccc(Cl)cc2)c1 (centres undefined)	4.6%	-0.6%	-3.7%	1.41µM*	15.3%	-18.4%
CC1CCc2c(sc3nc(CN4CCOCC4)nc(Sc4ccccc4)c23)C1 (centres undefined)	-9.4%	-54.6%	-7.8%	25.1µM*	2.1%	-6.0%
Cc1ccc(/C=C2\Oc3c(ccc(O)c3CN3CCN(CCO)CC3)C2=O)cc1	?	10µM*	0.8%	?	-12.2%	nt
CC[C@@H](c1ccccc1)n1c(=O)n2n(c1=O)[C@H]1[C@H](O)[C@H]3O[C@@H]3/C(=N/OC[C@@H](O)COCc3ccco3)[C@@H]1CC2	-20.5%[11.5 µM]	nt	0.9%[11.6 µM]	?	-19.8%[11.6 µM]	nt
CC(C)C[C@@H](CC(=O)N[C@H](CC(=O)N[C@@H]1CCCC[C@H]1C(=O)N[C@H](CC(=O)N[C@@H](CCC(=O)O)CC(=O)O)Cc1c[nH]c2ccccc12)C(C)C)NC(=O)[C@@H]1CNCC[C@H]1N	-15.6%	nt	-0.8%	-15.5%	-5.3%	-6.7%
COc1ccc(-n2c(=S)[nH]c3ccccc32)cc1	?	-16.4%[46.1 µM]	-7.2%	31.6µM*	-29.0%	22.4µM*
COc1ccccc1OCCC(=O)NCc1ccc2c(c1)OCO2	-8.1%	1.8%	-1.7%	4.5%	-12.3%	nt
Cc1cccc(C)c1-n1cccc1/C=C1\SC(=S)N(c2cccc(C(=O)O)c2)C1=O	4.4%	-55.9%	-0.3%	?	-4.2%	nt
Cn1c(=O)c(C(=O)CCl)c(N)n(CC2CC2)c1=O	2.3%	19.4%	0.9%	20µM*	-1.4%	-0.2%
COc1ccccc1CNC(=O)C1CCC(CNc2c(N3CCCCC3)c(=O)c2=O)CC1 (centres undefined)	5.5%	11.2%	5.3%	nt	0.1%	nt
CC(=O)OC1CCC2(C)C3CCC4(C)C(CC5CCCCC54C(C)=O)C3CC(=O)[C@@]2(O)C1 (some centres undefined)	-10.2%	nt	9.8%	-6.1%	0.5%	-9.1%
Cc1c(-c2ccccc2)nc2ccccc2c1C(=O)NCc1cccs1	-11.9%	-3.1%	1.0%	14.1µM*	-15.7%	?
NC(=O)C1CCN(c2nnnn2-c2ccccc2)CC1	-8.0%	?	1.6%	?	-1.6%	-6.9%
COc1cc(C(=O)Nc2ccc(NC(=O)c3ccc(Br)cc3)cc2)cc(OC)c1OC	-15.3%	nt	-14.1%	nt	-13.7%	nt
CCCCN(CCCC)CCNC(=O)CSCc1ccc(C)cc1	-0.7%	4.5%	0.1%	28.2µM*	1.0%	nt
COc1ccc(C(=O)Nc2cnn(Cc3c(F)cccc3Cl)c2)cc1OC	-11.0%	-3.6%	-16.4%	nt	-27.4%	nt
O=C1/C(=C/c2ccco2)Oc2c1ccc(O)c2CN1CCCCC1	?	-33.4%	-14.1%	?	-15.5%	?
C/C(=N\NC(=O)c1ccccc1)c1ccc(N2CCCCC2)cc1	?	-3.3%	2.7%	-8.3%	-6.1%	-4.4%
SMILES	Tau fibril ThT	NPSR antag	Tau FP inhib	ALDH1A1 block	Tau fluor counter	HPGD block
Cc1ccc(O)c(-c2ccnc3cc(-c4ccc(Cl)cc4)nn23)c1	4.6%	nt	31.6µM*	nt	?	nt
CC1CCc2c(sc(N)c2C(N)=O)C1 (centres undefined)	?	-6.3%[46.1 µM]	?	12.6µM*	-19.5%	?
COc1cc(OC)cc(C(=O)N2CCN(Cc3ccccc3C(F)(F)F)CC2)c1	?	-15.9%[46.1 µM]	7.5%	14.1µM*	-29.5%	nt
O=C(NCc1ccco1)c1ccc(COc2cc(Cl)ccc2Cl)cc1	-10.7%	-22.4%	-6.3%	3.7%	-26.0%	17.8µM*
CCc1cc2c(cc3c(=O)n(CC(=O)NC4CCC(C)CC4)nc(CC)n32)s1 (centres undefined)	-17.0%	nt	-4.3%	nt	-15.3%	nt
CCOc1ccc(CNC(=O)CCS(=O)(=O)c2cc3c4c(c2)CCN4C(=O)CC3)cc1	1.3%	nt	3.8%	nt	-2.8%	nt
Oc1c(N=NC(=S)Nc2ccccc2F)c2ccccc2n1Cc1ccccc1Cl	-19.5%	2.9%	?	?	?	nt
COc1ccc(C2/C(=C(/O)c3ccccc3)C(=O)C(=O)N2CO)cc1 (centres undefined)	?	-4.5%[46.1 µM]	?	?	-8.7%	-12.8%
COC(=O)c1sccc1S(=O)(=O)N(CC(=O)NCc1ccc(F)cc1)c1ccc(C)c(C)c1	5.0%	nt	0.0%	nt	4.8%	nt
Oc1ccc(-c2cnns2)c(O)c1	?	4.6%	-5.4%	25.1µM*	-9.9%	2µM*
CCc1ccc(CNc2ccc(O)cc2)cc1	3.16µM*	-20.0%[46.1 µM]	7.08µM*	7.94µM*	?	22.4µM*
Cc1ccccc1-n1nnnc1SCC(=O)NCC1CCCO1 (centres undefined)	-3.1%	11.8%	-10.7%	5.62µM*	-3.9%	nt
COc1cc(-c2cccc([C@H]3[C@@H]4C=CC[C@@H](C)[C@@H]4C(=O)N3Cc3ccccc3)c2)cc(OC)c1OC	-11.6%	nt	4.8%	?	-2.9%	-9.4%
CCCOc1ccc(C(=O)Nc2cccc(-c3nc4ccccc4[nH]3)c2)cc1	?	nt	25.1µM*	nt	10µM*[quencher]	nt
Cc1ccc(C(CC(=O)NCc2ccco2)c2ccccc2)c(O)c1 (centres undefined)	-8.3%	-9.6%[46.1 µM]	6.9%	-8.3%	-9.4%	15.8µM*
